# Assays:
# Assay in all cases: PBM binding z-score (relative to random genomic background probes); higher = stronger binding; sequences stand for … in GC…GCGATTGACAGCGTAGAATGAAGG
# [1] = tested on: RARb homodimer (NR concentration 270 nM)
# Summary of the method: (§1)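 Binding z-scores were set against random background probes. The data came from custom Agilent 4×180K protein-binding microarrays carrying double-stranded probes with 34-nt variable regions, incubated 1 h with ligand-free nuclear receptor dimers. Partner-specific antibodies detected binding, and scanned fluorescence was regression-normalized.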
# [2] = tested on: RARg:RXRa (NR concentration 270 nM, RXRa partner concentration 90 nM)
# Summary of the method: as §1
# [3] = tested on: RARg homodimer (NR concentration 270 nM)
# Summary of the method: as §1
# [4] = tested on: RXRa DBDmut IVT, anti-RXR (DBD mutation: RXRa K156A/R161A, NR concentration 90 nM)
# Summary of the method: as §1
# [5] = tested on: RXRa homodimer (NR concentration 180 nM)
# Summary of the method: as §1
# [6] = tested on: THRa:RXRa (NR concentration 90 nM, RXRa partner concentration 90 nM)
# Summary of the method: as §1
# [7] = tested on: THRa homodimer (NR concentration 90 nM)
# Summary of the method: as §1
# [8] = tested on: VDR homodimer (NR concentration 270 nM)
# Summary of the method: as §1
Sequence,PBM binding z-score [1],PBM binding z-score [2],PBM binding z-score [3],PBM binding z-score [4],PBM binding z-score [5],PBM binding z-score [6],PBM binding z-score [7],PBM binding z-score [8]
TCTCGGAGGACACGAAAGGTCAGAACTCGACATC,4.38,4.56,5.19,0.955,3.93,3.46,1.48,1.29
CTCGAAAGGTCGTGCTCAGGTGAGTACACCAAAC,2.93,5.5,4.41,2.36,5.63,4.01,1.21,2.52
TCGCGTAGGTTACGGGGGCATTCAGGGATGAAGA,2.37,3.63,2.87,1.99,3.08,3.93,1.5,2.44
TCTAGTTGGTCAAAGGCCACACACTCGAAATGCG,1.9,1.77,1.42,0.875,1.71,0.626,0.029,-0.00157
ATATGTAGGTTACATCCGGGTCATTCTGGCTATG,2.67,3.21,1.93,1.51,3.1,3.63,2.37,2.5
ACTCGGAGGATAAAGGTCAGAGCTACGCCAGTGA,3.89,4.72,4.44,0.655,4.43,2.69,0.203,0.801
ACTCGGAGGACAGAGGTCAGAGCTACGCCAGTGA,3.82,4.6,4.17,0.707,4.17,3.03,0.579,1.19
CGAACTAGGTCAAAGGACAGTCAAAGGCGACGTA,3.04,4.11,4.5,1.74,3.05,2.54,0.161,0.43
CTTTGTAGGTTAAGGGGGTCATTCAGTTTGAAAG,3.99,5.28,4.16,2.79,6.08,3.97,2.08,5.68
CGAACTAGGTCAAAGGATAGTGAAAGGCGACGTA,2.35,3.47,4.16,1.28,2.85,2.22,0.17,0.124
TCTAGCTGGTCACGGAGGTCACACACGACGGGTA,4.17,4.88,5.01,0.665,5.01,3.67,2.27,2.72
GGAACGAGGGCAAAGGTGATAGCATCTGTCGACG,1.66,3.02,1.95,2.07,3.31,1.85,-0.159,1.02
CGAACTAGGTCAAAGGCCAGTGAAAGGCGACGTA,3.16,4.37,4.81,1.49,3.62,2.42,0.00822,-0.206
CGAACTAGGTCAAAGGGCAGTGAAAGGCGACGTA,3.46,5.34,4.91,1.65,5.31,3.11,0.218,0.354
CTATGTAGGTTAAGGGGGACATTCAGTTTGAAAG,1.99,1.81,1.7,1.47,1.39,2.23,1.37,2.64
CGTCAAAGTTCAAGGTAAAGTAACAGAAAGCAGC,3.36,5.19,6.06,4.04,4.17,2.5,0.503,2.89
CCTACTGGGCCATTCAGAGGACATTGATCATATG,0.736,0.858,0.53,-0.28,-0.174,0.676,0.238,0.541
CTAACTAGGTCACCAGGACAGTGAAGAGGTTGGA,3.4,4.69,5.53,1.67,3.98,3.51,2.16,0.856
CGTCCAAGGTCAGATAGGTCAGTGAATGCCGAGT,4.84,5.45,6.04,3.06,4.4,3.73,1.92,3.28

Sequence,PBM binding z-score [1],PBM binding z-score [2],PBM binding z-score [3],PBM binding z-score [4],PBM binding z-score [5],PBM binding z-score [6],PBM binding z-score [7],PBM binding z-score [8]
CCGAGTAGGTTGCGAGGGGGCATTCAGTGCGAAT,1.77,1.99,1.28,1.58,1.27,3.09,0.684,3.23
TCGAGTAGGTTACGGGGCCATTCAGGGATGAAGA,1.21,0.957,0.954,0.0548,1.06,2.47,0.44,0.657
CGAACTAGGTCACCAGGACAATGAAGAGGTTGGA,3.4,4.27,5.1,1.58,3.35,3.7,2.12,0.459
CGTCCAAGGTCAGAGAGGTCACTGAATGCCGAGT,5.89,7.04,7.93,3.39,6.93,4.71,3.53,6.07
TCGAGTTGGTTACGGGGGCATTCAGGGATGAAGA,1.6,2.49,1.71,2.61,1.89,3.74,1.87,4.57
CGAACTAGGTCACCAGGACAGTGCAGAGGTTGGA,3.73,4.5,5.27,1.53,3.58,3.36,2.27,0.862
CCAACTAGGTCACCAGGACAGTGAAGAGGTTGGA,3.74,4.53,5.37,1.24,3.51,3.37,1.89,0.883
CGAACTAGTTCACCAGGACAGTGAAGAGGTTGGA,1.09,1.14,1.44,2.02,0.753,1.69,0.658,1.05
TCGAGTAGGTTACGGGGGGATTCAGGGATGAAGA,1.73,2.76,2.33,2.47,2.04,3.42,1.85,2.02
ATATGTAGGTTAAGGGTCATGCAGGTTGGTTCGC,3.89,5.07,3.84,1.76,6.52,3.5,1.93,3.81
CGAACTAGGTTACCAGGACAGTGAAGAGGTTGGA,1.01,0.707,1.05,0.48,0.367,1.62,0.878,0.0565
TCGAGTAGGTTACGGGGGCATTCAGGGATGAAGA,2.45,3.55,2.61,1.79,2.77,3.81,1.25,2.57
CATACCGGGTCAGCTAGGCCAGAGTAGGGACGGC,2.34,3.47,3.83,-0.0713,3,2.53,0.906,0.395
ATTTGTAGGTTAGGGTCATTCAGAAAGTAGGGAA,3.88,4.4,3.72,2.82,5.6,4.17,3.71,4.56
GATAAAGGGTCAGCTAGAGGCCAGAGTATGGAAA,4.46,7.34,6.77,1.54,5.05,3.06,-0.108,0.772
CCTGCTAGGTCTATGGTCAGCTAAAGCAGCTCGC,0.163,-0.335,-0.344,0.301,-0.345,-0.0563,-0.394,-0.594
CCGAGTAGTTTACGAGGGGGCATTCAGTGCGAAT,1.7,1.92,1.48,2.08,1.37,2.54,0.595,3.37
CGAACTAGGGCAAAGGACAGTGAAAGGCGACGTA,1.44,1.1,1.87,0.227,-0.0436,0.0548,-0.953,-0.515
ACATGTAGGTTAGGGTCATTCAGAAAGTAGGGAA,3.51,4.16,3.32,3.02,5.14,4.05,3.66,3.75

Sequence,PBM binding z-score [1],PBM binding z-score [2],PBM binding z-score [3],PBM binding z-score [4],PBM binding z-score [5],PBM binding z-score [6],PBM binding z-score [7],PBM binding z-score [8]
CGACCTAGGTCAAAGGACAGTGAAAGGCGACGTA,3.13,4.74,5.05,1.69,4,2.86,0.639,0.41
CCGAGTAGGATACGAGGGGGCATTCAGTGCGAAT,1.17,1.37,0.779,0.527,0.919,1.97,-0.158,2.57
CAAGCTAGGTCAAGAGGTCAAAGTCCGCTTCCCG,5.7,8.34,7.66,2.58,8.24,4.31,2.36,3.64
CAAAGTAGGTCACGAAAGGTCAAAGTCGAATGAC,6.1,8.06,8.76,2.36,8.62,4.95,1.49,3.31
ATATGTAGGTTAGGGTCCTTCAGAAAGTAGGGAA,0.958,0.561,0.821,0.642,0.851,1.21,0.898,0.793
CCGAGTAGGTTACGAGGGGGCATTCACTGCGAAT,2.02,3.01,2.43,1.06,1.98,3.81,0.568,2.51
CCGAGTAGGTTACGAGTGGGCATTCAGTGCGAAT,0.401,0.298,0.292,-0.0539,0.364,0.606,-0.579,0.108
TCTAGTTGGTCAAAGGTCAAACACTCGAAATGCG,5.02,7.43,6.41,2.11,8.23,4.04,1.45,3.12
AGTCGGAGGACAAAGGTCAGAGCTACGCCAGTGA,4.3,6.16,5.52,0.767,5.6,3.63,0.663,1.37
CGAGCTAGGTCACCAGGACAGTGAAGAGGTTGGA,3.31,4.21,5.39,1.24,2.97,3.18,1.65,0.493
CCCACTGGGGCAAAGGTTACCATACTCAGTACGA,2.15,3.57,1.81,-0.648,3.57,1.8,-0.0576,0.129
CGAACTAGGTCAAAGGACAGTGAGAGGCGACGTA,3.04,3.93,4.52,1.67,3.04,2.62,0.63,0.723
ATACCAAGGTGATCGTGAGTTCGTTGATACTAAC,0.465,0.682,0.338,1.2,0.456,1.58,0.74,4.63
AGAATGAGGTTACCAGAGATCAGGGAAACGCTTG,0.721,2.28,1.8,1.1,2.88,3.28,0.705,0.106
TCTACTTGGTCACGGAGGTCACACACGACGGGTA,4.43,5.15,5.47,1.33,5.3,3.6,3.15,3.56
ATATGTAGGTTAGGGTCATTAAGAAAGTAGGGAA,3.33,3.59,2.76,2.22,4.57,3.9,2.76,3.54
CGTCCAAGGGCAATGCTAGGTCAGTGAAAGCATT,3.04,3.71,2.64,0.887,0.71,2.98,0.346,0.429
CGTTCAAGGTCATAGGAGGTCAGTGAAGACAGAT,5.77,7.11,7.22,4.47,6.46,5.23,3.63,5.25
CTATGTAGGTTAAGGGCGTCATTCAGTTTGAAAG,0.798,0.63,0.752,0.53,0.739,1.42,0.232,0.4

# Reference: the supplement of paper PMC6555819
